Test results taken from PubChem BioAssay AID1159580 (chemical genetic matrix, 2015).
Where “and” joins values, the source holds several entries; their conditions need not be identical. Identical values can stand only once. Screen size: about 5,500 compounds; about 2,000 (36%) were called active. Not shown: some 18% with an inconclusive outcome. No stated cut-off is given here; in the data, active means normalized growth mostly below about 0.91 (no sharp cut-off); inconclusive means no clear call, values can overlap the other calls; inactive means mostly above about 0.92. The list shows a part of the results.

Test: chemical genetic growth profiling, strain panel (AID 1159580);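 further: tested at 20 µM; growth read once vehicle control cultures reached saturation at 30 °C; 1 = growth at the plate median or of vehicle wells; lower values mean less growth of the strain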
Details: S. cerevisiae deletion strains, growth OD

Measured: normalized growth

O=C(O)CCCCC1SCC2NC(=O)NC21 (stereo not drawn)
inactive: locus YAL013W, strain DEP1, active compounds read low 1.02 | locus YAL021C, strain ccr4, active compounds read low 0.999 | locus YAL026C, strain drs2, active compounds read low 0.994 | locus YAL030W, strain snc1, active compounds read low 0.995 | locus YBL061C, strain skt5, active compounds read low 0.989 | locus YBR009C, strain hhf1, active compounds read low 0.997 | locus YBR021W, strain FUR4, active compounds read low 0.977 | locus YBR023C, strain chs3, active compounds read low 0.979 | locus YBR171W, strain sec66, active compounds read low 0.996 | locus YBR229C, strain ROT2, active compounds read low 1 | locus YBR231C, strain swc5, active compounds read low 0.998 | locus YBR279W, strain paf1, active compounds read low 0.997 | locus YCL011C, strain gbp2, active compounds read low 0.995 | locus YCL016C, strain dcc1, active compounds read low 0.995 | locus YCL029C, strain bik1, active compounds read low 0.998 | locus YCL061C, strain MRC1, active compounds read low 1 | locus YCL069W, strain vba3, active compounds read low 0.97 | locus YCR088W, strain abp1, active compounds read low 0.981 | locus YDL005C, strain med2, active compounds read low 0.98 | locus YDL035C, strain GPR1, active compounds read low 0.996 | locus YDL040C, strain nat1, active compounds read low 1 | locus YDL074C, strain BRE1, active compounds read low 1.01 | locus YDL101C, strain DUN1, active compounds read low 0.989 | locus YDL134C, strain PPH21, active compounds read low 1 | locus YDL185W, strain tfp1, active compounds read low 0.997 | locus YDL192W, strain arf1, active compounds read low 1.01 | locus YDR001C, strain nth1, active compounds read low 0.985 | locus YDR069C, strain doa4, active compounds read low 0.973 | locus YDR101C, strain arx1, active compounds read low 0.98 | locus YDR137W, strain rgp1, active compounds read low 0.983 | locus YDR150W, strain NUM1, active compounds read low 1.02 | locus YDR159W, strain sac3, active compounds read low 1.02 | locus YDR162C, strain NBP2, active compounds read low 1.01 | locus YDR195W, strain ref2 1.01 | locus YDR297W, strain sur2, active compounds read low 0.996 | locus YDR318W, strain mcm21, active compounds read low 1 | locus YDR334W, strain swr1, active compounds read low 0.984 | locus YDR335W, strain msn5, active compounds read low 0.986 | locus YDR388W, active compounds read low 1 | locus YDR392W, strain spt3, active compounds read low 0.996 | locus YDR502C, strain sam2, active compounds read low 0.994 | locus YEL003W, strain gim4, active compounds read low 0.984 | locus YEL037C, strain rad23, active compounds read low 0.992 | locus YEL061C, strain CIN8 (second series), active compounds read low 1 | locus YEL061C, strain CIN8, active compounds read low 1.02 | locus YER015W, strain faa2, active compounds read low 0.979 | locus YER016W, strain bim1, active compounds read low 0.988 | locus YER110C, active compounds read low 1 | locus YER111C, strain swi4, active compounds read low 1 | locus YER155C, strain BEM2 (second series), active compounds read low 0.985 | locus YER155C, strain BEM2, active compounds read low 0.999 | locus YER167W, strain BCK2, active compounds read low 1 | locus YFR010W, strain ubp6, active compounds read low 0.995 | locus YGL078C, strain dbp3, active compounds read low 0.99 | locus YGL086W, strain mad1, active compounds read low 0.993 | locus YGL167C, strain pmr1, active compounds read low 0.99 | locus YGL173C, strain kem1, active compounds read low 0.985 | locus YGL227W, strain vid30, active compounds read low 1 | locus YGL240W, strain doc1, active compounds read low 0.985 | locus YGL248W, strain PDE1, active compounds read low 1 | locus YGL253W, strain hxk2, active compounds read low 0.985 | locus YGR078C, strain PAC10, active compounds read low 1.05 | locus YGR135W, strain pre9, active compounds read low 0.999 | locus YGR252W, strain gcn5, active compounds read low 0.944 | locus YHR013C, strain ard1, active compounds read low 0.988 | locus YHR027C, strain rpn1, active compounds read low 0.989 | locus YHR030C, strain SLT2, active compounds read low 1.02 and 1.01 | locus YHR079C, strain IRE1 (second series), active compounds read low 1.02 | locus YHR079C, strain IRE1, active compounds read low 1.01 | locus YHR094C, strain hxt1, active compounds read low 1 | locus YHR129C, strain ARP1, active compounds read low 1.01 | locus YHR142W, strain chs7, active compounds read low 0.982 | locus YHR200W, strain rpn10, active compounds read low 0.996 | locus YIL066C, strain RNR3, active compounds read low 1.01 | locus YIL073C, strain SPO22, active compounds read low 1.02 | locus YIL125W, strain kgd1, active compounds read low 0.987 | locus YIR030C, strain dcg1, active compounds read low 1.01 | locus YJL092W, strain hpr5, active compounds read low 0.986 | locus YJL095W, strain BCK1 (second series), active compounds read low 0.998 | locus YJL095W, strain BCK1, active compounds read low 1.02 and 1 | locus YJL115W, strain asf1, active compounds read low 0.996 | locus YJL129C, strain trk1, active compounds read low 0.954 | locus YJL134W, strain LCB3, active compounds read low 1.01 | locus YJL154C, strain vps35, active compounds read low 0.994 | locus YJL164C, strain tpk1, active compounds read low 1 | locus YJL166W, strain qcr8, active compounds read low 0.965 | locus YJL168C, strain set2, active compounds read low 0.993 | locus YJL187C, strain SWE1 (second series), active compounds read low 1
